Screening data: PubChem BioAssay, Buhrlage Lab, Dana-Farber Cancer Institute and Novartis Institutes for BioMedical Research (Cambridge, Mass)
USP28 block: human USP28 deubiquitinase inhibition. Q96RU2. purified USP28, Ub-rhodamine cleavage fluorescence, 30 min. inhibition, % at 25 µM. 47,000 compounds, 3% hits. AID 1645857
USP30 inh: inhibitors of human USP30 deubiquitinase; inhibition, % at 25 µM; AID 1645860; 47,000 compounds, 5.3% hits; Q70CQ3; purified USP30, Ub-rhodamine cleavage fluorescence
USP17 block: blocks human USP17 ubiquitin-rhodamine cleavage; purified USP17, Ub-rhodamine cleavage fluorescence, 3 h; inhibition, % at 50 µM; 47,000 compounds, 6.5% hits; A8MUK1; AID 1645855
Target sequence (A8MUK1 whole entry, looked up): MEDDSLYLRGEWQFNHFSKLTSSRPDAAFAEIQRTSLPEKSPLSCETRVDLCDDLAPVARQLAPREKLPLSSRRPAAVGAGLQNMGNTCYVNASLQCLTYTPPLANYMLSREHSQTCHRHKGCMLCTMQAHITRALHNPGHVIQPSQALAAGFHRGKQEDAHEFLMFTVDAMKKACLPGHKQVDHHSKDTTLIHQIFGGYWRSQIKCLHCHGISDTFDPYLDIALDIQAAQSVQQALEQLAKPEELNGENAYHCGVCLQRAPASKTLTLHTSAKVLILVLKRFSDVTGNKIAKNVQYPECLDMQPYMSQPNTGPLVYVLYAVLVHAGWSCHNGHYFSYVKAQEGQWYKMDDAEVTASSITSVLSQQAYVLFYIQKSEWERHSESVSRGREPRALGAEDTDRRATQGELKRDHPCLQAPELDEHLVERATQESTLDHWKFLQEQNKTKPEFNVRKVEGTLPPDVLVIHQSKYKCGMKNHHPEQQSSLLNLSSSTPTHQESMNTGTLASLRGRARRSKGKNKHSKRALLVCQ
Active calls of the source: *; i = inactive; nt = no result shown. Compounds with a hit are over-represented: about 11% of the library has one in this group of screens. Cut-off read from the data, not from the text of the source: active = inhibition above about 30%; inactive = the rest.

SMILES	USP28 block	USP30 inh	USP17 block
C=C(NC(=O)C(=C)NC(=O)c1csc(C2=N[C@@H]3c4csc(n4)[C@H]4NC(=O)c5csc(n5)[C@H]([C@](C)(O)[C@@H](C)O)NC(=O)[C@H]5CSC(=N5)/C(=C/C)NC(=O)C([C@@H](C)O)NC(=O)c5csc(n5)C3(CC2)NC(=O)[C@H](C)NC(=O)C(=C)NC(=O)[C@H](C)NC(=O)C([C@@H](C)CC)N[C@@H]2C=Cc3c(C(C)O)cc(nc3[C@H]2O)C(=O)OC4C)n1)C(N)=O (stereo partly drawn)	-13	-133	54*
COc1ccccc1CN1CCC([C@@H]2C[C@H](C(F)(F)F)n3ncnc3N2)CC1	8	31*	11
Cc1c(-c2ccccc2)oc2c(C(=O)OCC(=O)Nc3ccccc3F)cccc2c1=O	1	4	67*
O=C(Nc1ccc(-n2cccc2)cc1)c1ccc(F)cc1	4	28	12
CC(=O)c1cccc(NC(=O)c2sc3nc(-c4cccc([N+](=O)[O-])c4)cn3c2C)c1	14	19	21
COc1ccc2[nH]c3c(c2c1)CCN1C(=O)CN(Cc2ccc4c(c2)OCO4)C(=O)[C@]31C	12	15	12
O=C(NCc1noc(-c2ccc(F)cc2)n1)c1coc(C2CC2)n1	7	6	9
O=S(=O)(c1ccc(Cl)c(Cl)c1)N1CCN(c2ccnc3cc(Cl)ccc23)CC1	-10	-2	-18
CN(C)CC1CCC2(CC1)CN(Cc1ccncc1)Cc1ccccc1O2 (stereo not drawn)	-4	0	-7
CC1CC(NC(=O)C(=O)Nc2ccc(Cl)cc2Cl)CC(C)(C)C1 (stereo not drawn)	-5	-3	3
O=c1c2nnn(Cc3ccccc3)c2ncn1Cc1nc(-c2cccc(Cl)c2)no1	14	36*	-7
Cc1ccc(CNC(=O)CN2C(=O)C3CCCN3C(=O)c3cccc(C)c32)cc1 (stereo not drawn)	-8	-14	-3
CCCCCCCc1cc(O)cc(O)c1	77*	20	5
COc1ccc(CC(=O)N2CCC3(CC2)NC(=O)[C@H]2CN(CC(C)C)C[C@H]23)cc1	-8	-9	-15
CCCCN1C(=O)C2C(C(=O)Nc3ccc(Oc4ccccc4)cc3)C3C=CC2(O3)C1C(=O)NC1CCCCC1 (stereo not drawn)	3	11	2
Cc1nn(-c2cc(N3CCOCC3)ncn2)c(C)c1CCC(=O)Nc1ccc(C(C)C)cc1	4	-7	65*
COc1ccc(C2CC(=O)N(CC(=O)c3ccccc3)c3ccccc3S2(=O)=O)cc1OC (stereo not drawn)	2	16	1
Cc1cccc(-n2ncc(C(=O)N3CCc4ccccc43)c2-n2cccc2)c1	19	42*	15
Cc1ccccc1CS(=O)(=O)c1cn(CC(=O)N2CCCCC2)c2ccccc12	-6	-10	0
COc1ccccc1-c1cc2c(=O)n(Cc3nc(-c4ccccc4C)no3)ccn2n1	-2	47*	-4
Cc1nc(-c2ccc(C)c(S(=O)(=O)Nc3ccc(C#N)cc3)c2)cs1	-10	-22	-13
COc1ccc(-n2c(=O)c3ccc(C(=O)NCCc4ccccc4)cc3n(CC(=O)NCc3ccco3)c2=O)cc1	15	-12	60*
O=C(Cc1ccccn1)Nc1ccc(C2CCc3nncn3C2)cc1 (stereo not drawn)	3	1	0
NS(=O)(=O)c1ccc(CCNC(=O)c2cc(-c3ccc4c(c3)OCO4)nc3ccccc23)cc1	14	-32	-18
CCOc1cccc(CNC2CCN(c3ccc(CN4CCC(CO)CC4)cn3)CC2)c1	3	-18	-8
SMILES	USP28 block	USP30 inh	USP17 block
Cn1c(CCN2CCCCC2)nc2cc(NC(=O)COc3ccc(Cl)cc3)ccc21	0	0	-5
O=C1CCC2(CCCN(S(=O)(=O)c3ccccc3)CC2)N1 (stereo not drawn)	-10	-11	-22
CCCCCCN1C(=O)[C@@H]2Cc3ccccc3CN2C1=O	8	11	18
Cc1ccc(-c2nc(NC(=O)c3c(F)cccc3F)sc2C)cc1Cl	9	23	37*
COc1cc(NC(=O)Cc2csc(NC(=O)c3ccc(=O)[nH]c3)n2)cc(OC)c1OC	-9	-57	4
Cc1ccccc1NC(=O)Cn1c(C)ncc(C(=O)NC2CC2)c1=O	2	9	2
COc1ccccc1CNS(=O)(=O)c1ccc(OC)c(-c2noc(C(C)(C)C)n2)c1	-6	-14	1
Clc1cccc(CN2CCc3nc(N4CCOCC4)ncc3C2)c1	-34	-111	-63
Cn1c(=O)c(C(=O)Nc2ccc(F)cc2)cc2cccnc21	-7	-8	4
Cc1nc(Nc2ccccn2)cc(C2CCCN2C(=O)C2CCCC2)n1 (stereo not drawn)	6	8	15
CC(=O)Nc1ccc(-c2noc(C3CCN(C(=O)Cc4ccc(C)cc4)CC3)n2)cc1	4	10	3
Cc1ccc(CNC(=O)N2CCC(c3nc(C(=O)N4CCCC4)c(C)o3)CC2)cc1	-15	-4	-11
O=C(CN1C(=O)NC2(CCCCC2)C1=O)Nc1ccc([N+](=O)[O-])cc1	20	28	65*
Cc1cccc(C)c1OCC(=O)N(C)Cc1cc(=O)[nH]c2ccccc12	3	12	14
O=C(Cn1cncc(C(=O)NC2CCCC2)c1=O)Nc1cccc(F)c1	-4	0	82*
Cc1ccccc1N1CC(c2nnc(NC(=O)Cc3ccc(Cl)cc3)s2)CC1=O (stereo not drawn)	11	17	2
O=C(Nc1ccc(Cl)cc1F)c1cc(=O)[nH]c2ccccc12	-9	-12	-5
COc1ccccc1NC(=O)N(Cc1cc2cccc(C)c2[nH]c1=O)C1CCCC1	11	25	16
COc1cccc(-n2cnc3cc(C(=O)NC4CC4)ccc3c2=O)c1	-4	-14	73*
COc1ccccc1C(=O)N1CCCN(c2cc(-c3ccccc3)[nH]n2)CC1	-32	-95	-35
COc1ccccc1C(=O)N1CCN(c2nc(-c3ccccc3)no2)CC1	7	28	9
Cc1ccc(NC(=O)CCS(=O)(=O)c2ccc3c(c2)OCC(=O)N3)cc1Cl	11	-16	-4
O=C1/C(=C/c2cn(-c3ccccc3)nc2-c2ccc3c(c2)OCCO3)Cc2ccccc21	-180	i	-138
COc1ccc2cc(CN(C(=O)Nc3ccccc3)C3CCCCC3)c(=O)[nH]c2c1	1	-6	0
COC(=O)c1ccc(CSc2nc3ccncc3n2CC(=O)N2CCCC2)cc1	-10	-18	-26
SMILES	USP28 block	USP30 inh	USP17 block
COCCNC(=O)CCCn1c(=O)c2cc(OC)c(OC)cc2n(CC(=O)N2CCCc3ccccc32)c1=O	8	29	22
COc1ccc(-c2nn3c(c2C)NC(=O)CC3C(=O)Nc2ccc3c(c2)OCO3)cc1 (stereo not drawn)	26	38*	8
CN(C)S(=O)(=O)Oc1ccc(C(=O)Nc2ccc(F)cc2)cc1	32*	41*	40*
CC1CCCCN1CCCNC(=O)c1ccc(N2CCc3ccccc32)s1 (stereo not drawn)	56*	24	28
Cn1c(SCC(=O)c2ccc3c(c2)OCCCO3)nnc1-c1ccc2ccccc2c1	31*	49*	27
COc1ccc(C(=O)Nc2ccccc2C(=O)NCc2ccccc2)cc1	23	92*	16
Cc1ccc(C(=O)Nc2ccc3nccnc3c2)cc1	59*	29	6
COc1ccccc1-c1noc(Cn2ccn3nc(-c4ccc(F)cc4)cc3c2=O)n1	-5	-32	-5
COc1ccccc1NC(=O)NC1CCN(c2ccccc2)C1=O (stereo not drawn)	-10	-7	12
COC(=O)c1ccc(NC(=O)c2ccc(COc3cc(Cl)ccc3Cl)cc2)cc1	15	14	47*
CC(C)CNc1nc2c(cc1C(=O)NCC1CC1)CCNCC2	12	45*	0
COc1ccc(C(=O)Nc2cc3c4c(c2)CC(=O)N4CCC3)cc1	49*	-34	5
CCOc1ccccc1NC(=O)Cn1c(=O)n(CCCC(=O)NCc2ccc(C)cc2)c(=O)c2sccc21	36*	37*	83*
COc1cc(C2CCN(C(=O)Nc3cccc(N(C)C)c3)CC2)on1	-45	-164	-8
O=C(NCc1noc(-c2ccccc2)n1)c1ccc(-c2noc(C3CC3)n2)cc1	28	13	32*
